Inconclusive results are not listed. A number with no mark means an inactive call. Activity calls are given as the source filed them. The call rests on the fitted dose curve; in most records, active means well fitted inhibition curve with a large enough effect in the repeat runs; inconclusive means weak or mixed curves; inactive means no such curve, though single readings can be large or run the other way.
Assay: qHTS assay to identify small molecule antagonists of the estrogen related receptor (ERR) signaling pathway from Tox21 library (AID 1224848); further: nearly all actives have a fitted effect of over 50% in size
Settings: ERR reporter cell line, luciferase antagonist mode, 18 h; series mostly up to 92.4 µM; activity, negative = inhibition: at the top concentration
Description: U.S. Tox21 Program National Center for Advancing Translational Sciences [NCATS] NIH Chemical Genomics Center [NCGC] U.S. Environmental Protection Agency [EPA] National Institutes of Environmental Health Sciences [NIEHS] National Toxicology Program [NTP] U.S. Food and Drug Administration [FDA] Tox21 Assay Overview: Estrogen related receptors (ERRs), the first orphan nuclear receptors discovered, play an important role in the control of cellular energy metabolism. ERRs are required for high-energy production in response to the environmental challenges. ERR-alpha was also identified as an adverse marker for breast cancer progression; ERR-alpha-positive tumors have a poor prognosis. To screen and to identify environmental compounds that perturb the ERR signaling pathways could provide valuable information for potential therapeutic or preventive measures in the treatment of metabolic disease. For identifying ERR antagonists, ERR cell line (provided by NTP) has been used to screen Tox21 10K library.
Tox21 Assay Protocol Summary: The ERR cells were dispensed at 2,000 cells/5 ul/well in 1536-well white plates using a Multidrop dispenser. After the assay plates were incubated at a 37 C/5% CO2 incubator for 6 hours, 23 nL of compounds dissolved in DMSO, positive and negative controls or DMSO only was transferred to the assay plate by a pin tool. The plates were incubated at 37 C for 18 hours. 4 ul/well of One-Glo reagent was added into the assay plates using a Flying Reagent Dispenser. After 30-minute incubation at room temperature, the luminescence intensity in the plates was measured using a ViewLux plate reader.
On the % scale 0 is the no-effect control and ±100 the full control effect; potency means the concentration at half of the fitted maximal effect.

Question: For `COc1cc(/C=C/C(=O)CC(=O)/C=C/c2ccc(O)c(OC)c2)ccc1O`, which Potency is on record?
Answer: 13.8 µM (active)

Question: With `Cc1cccc2c1ccc1ccccc12` as the compound, how does the Potency read?
Answer: 24.3 µM (active)

Question: Which “activity, negative = inhibition” value does the source give for `Oc1ccc(Cl)cc1C1CCCC1` here?
Answer: 7.34%

Question: Which “activity, negative = inhibition” value does the source give for `CCCCCCCCSCc1cc(C)c(O)c(CSCCCCCCCC)c1` here?
Answer: 6.8%

Question: With `Cc1cc(C)c(O)c(C(C)(C)C)c1` as the compound, how does the “activity, negative = inhibition” value read?
Answer: -10.2%

Question: For `Clc1ccc2c(Cl)ccnc2c1`, which “activity, negative = inhibition” value is on record?
Answer: 2.87%

Question: With `O=C1OC2(c3ccccc31)c1ccc(O)c(Br)c1Oc1c2ccc(O)c1Br` as the compound, how does the “activity, negative = inhibition” value read?
Answer: -18.6%

Question: With `CCCCCCCCc1ccc(Nc2ccc(CCCCCCCC)cc2)cc1` as the compound, how does the “activity, negative = inhibition” value read?
Answer: -7.63% [at 42.5 µM]

Question: With `COc1cc(OC)nc(NC(=O)NS(=O)(=O)Nc2ccccc2C(=O)N(C)C)n1` as the compound, how does the “activity, negative = inhibition” value read?
Answer: -18.6%

Question: Which “activity, negative = inhibition” value does the source give for `[Cl][Sc]([Cl])[Cl]` here?
Answer: 4.18%

Question: With `CCCCCN=C(N)N/N=C/c1c[nH]c2ccc(OC)cc12` as the compound, how does the Potency read?
Answer: 15 µM (active)

Question: With `c1ccc2occc2c1` as the compound, how does the “activity, negative = inhibition” value read?
Answer: 10.6%

Question: Which “activity, negative = inhibition” value does the source give for `COC(=O)c1ccc([N+](=O)[O-])cc1` here?
Answer: 2.63%

Question: For `CCCCCc1ccc(O)cc1`, which “activity, negative = inhibition” value is on record?
Answer: 3.34%

Question: Which “activity, negative = inhibition” value does the source give for `Cc1ccc2n[nH]nc2c1` here?
Answer: 8.01%

Question: With `CC/C(=C(/c1ccc(O)cc1)c1ccc(OCCN(C)C)cc1)c1ccccc1` as the compound, how does the Potency read?
Answer: 18 µM (active)

Question: With `COc1cc([C@@H]2c3cc4c(cc3[C@@H](O[C@@H]3O[C@@H]5CO[C@@H](C)O[C@H]5[C@H](O)[C@H]3O)[C@H]3COC(=O)[C@H]23)OCO4)cc(OC)c1O` as the compound, how does the Potency read?
Answer: 3.81 µM (active)

Question: For `CC/C=C(\C)C=O`, which “activity, negative = inhibition” value is on record?
Answer: 12%

Question: For `Nc1cc([N+](=O)[O-])ccc1Cl`, which “activity, negative = inhibition” value is on record?
Answer: 3.52%

Question: With `Clc1cccc(Cl)n1` as the compound, how does the “activity, negative = inhibition” value read?
Answer: 0.194%

Question: Which “activity, negative = inhibition” value does the source give for `CC1(C)[C@H]2CC[C@]1(C)C(=O)C2` here?
Answer: 12.5%

Question: For `NC(=O)c1ccccc1Cl`, which “activity, negative = inhibition” value is on record?
Answer: 6.31%

Question: For `CCN(CCC#N)c1ccc(N=Nc2ccc([N+](=O)[O-])cc2)cc1`, which “activity, negative = inhibition” value is on record?
Answer: 31.4%

Question: For `CCC1(C)C(=O)N(Cl)C(=O)N1Cl` (stereo not given), which “activity, negative = inhibition” value is on record?
Answer: -6.56%

Question: With `Oc1ccc2c(c1)CCC2` as the compound, how does the “activity, negative = inhibition” value read?
Answer: 14.9%

Question: For `O=S(=O)(c1ccc(OCc2ccccc2)cc1)c1ccccc1O`, which Potency is on record?
Answer: 19.3 µM (active)

Question: With `CCCCCCCCCCCCCCCCC(C(=O)O)C(O)(CC(=O)O)C(=O)O` (stereo not given) as the compound, how does the “activity, negative = inhibition” value read?
Answer: -5.32% [at 42.5 µM]

Question: With `CC(O)(c1ccc(Cl)cc1)c1ccc(Cl)cc1` as the compound, how does the Potency read?
Answer: 61.1 µM (active)

Question: For `C=C1CC[C@H]2O[C@]2(C)CC[C@@H]2[C@@H]1CC2(C)C`, which “activity, negative = inhibition” value is on record?
Answer: 5.08%

Question: With `CCCC(C)C=O` (stereo not given) as the compound, how does the “activity, negative = inhibition” value read?
Answer: 9.27%

Question: Which Potency does the source give for `Cc1ccc(S(=O)(=O)C(I)I)cc1` here?
Answer: 61.1 µM (active)

Question: Which Potency does the source give for `CN1CCN(c2ccccc2/C=C2\SCCN(c3ccc(Cl)c(Cl)c3)C2=O)CC1` here?
Answer: 24.3 µM (active)

Question: For `Nc1ccc2c(S(=O)(=O)O)cccc2c1S(=O)(=O)O`, which “activity, negative = inhibition” value is on record?
Answer: -1.35% [at 42.5 µM]

Question: Which “activity, negative = inhibition” value does the source give for `N#CCCOCCC#N` here?
Answer: 1.56%

Question: For `CC(C)(C)c1cc(CCC(=O)OCCSCCOC(=O)CCc2cc(C(C)(C)C)c(O)c(C(C)(C)C)c2)cc(C(C)(C)C)c1O`, which “activity, negative = inhibition” value is on record?
Answer: -7.79% [at 42.5 µM]

Question: Which Potency does the source give for `CN1CCN(CCCN2c3ccccc3Sc3ccc(C(F)(F)F)cc32)CC1` here?
Answer: 33.5 µM (active)

Question: Which “activity, negative = inhibition” value does the source give for `C=Cc1ccncc1` here?
Answer: 10%

Question: For `Brc1cc(Br)cc(Br)c1`, which “activity, negative = inhibition” value is on record?
Answer: -5.17%

Question: With `Cc1c[nH]c(=O)[nH]c1=O` as the compound, how does the “activity, negative = inhibition” value read?
Answer: 0.04%

Question: For `c1ccc(-c2ccc(C(c3ccccc3)n3ccnc3)cc2)cc1` (stereo not given), which Potency is on record?
Answer: 23.7 µM (active)
